For some assays here: Entries with a potency or affinity are not part of this list.
How the values were obtained:
Set-up in all cases: scale not given: direction of the effect not stated beside the values
[1] = target: Protein translocase subunit SecA (Escherichia coli (strain K12)) (UniProt P10408); assay: Assay to Identify E. coli SecA ATPase Inhibitors; assay type: functional; details: 30 µM
[2] = target: T1, Ubiquitin-activating enzyme e1, putative (Leishmania donovani (strain BPK282A1)) (UniProt E9BSI1); assay: Leishmania donovani Ubiquitin Activating Enzyme (LdE1); assay type: functional; details: 30 µM
T1 sequence (whole entry): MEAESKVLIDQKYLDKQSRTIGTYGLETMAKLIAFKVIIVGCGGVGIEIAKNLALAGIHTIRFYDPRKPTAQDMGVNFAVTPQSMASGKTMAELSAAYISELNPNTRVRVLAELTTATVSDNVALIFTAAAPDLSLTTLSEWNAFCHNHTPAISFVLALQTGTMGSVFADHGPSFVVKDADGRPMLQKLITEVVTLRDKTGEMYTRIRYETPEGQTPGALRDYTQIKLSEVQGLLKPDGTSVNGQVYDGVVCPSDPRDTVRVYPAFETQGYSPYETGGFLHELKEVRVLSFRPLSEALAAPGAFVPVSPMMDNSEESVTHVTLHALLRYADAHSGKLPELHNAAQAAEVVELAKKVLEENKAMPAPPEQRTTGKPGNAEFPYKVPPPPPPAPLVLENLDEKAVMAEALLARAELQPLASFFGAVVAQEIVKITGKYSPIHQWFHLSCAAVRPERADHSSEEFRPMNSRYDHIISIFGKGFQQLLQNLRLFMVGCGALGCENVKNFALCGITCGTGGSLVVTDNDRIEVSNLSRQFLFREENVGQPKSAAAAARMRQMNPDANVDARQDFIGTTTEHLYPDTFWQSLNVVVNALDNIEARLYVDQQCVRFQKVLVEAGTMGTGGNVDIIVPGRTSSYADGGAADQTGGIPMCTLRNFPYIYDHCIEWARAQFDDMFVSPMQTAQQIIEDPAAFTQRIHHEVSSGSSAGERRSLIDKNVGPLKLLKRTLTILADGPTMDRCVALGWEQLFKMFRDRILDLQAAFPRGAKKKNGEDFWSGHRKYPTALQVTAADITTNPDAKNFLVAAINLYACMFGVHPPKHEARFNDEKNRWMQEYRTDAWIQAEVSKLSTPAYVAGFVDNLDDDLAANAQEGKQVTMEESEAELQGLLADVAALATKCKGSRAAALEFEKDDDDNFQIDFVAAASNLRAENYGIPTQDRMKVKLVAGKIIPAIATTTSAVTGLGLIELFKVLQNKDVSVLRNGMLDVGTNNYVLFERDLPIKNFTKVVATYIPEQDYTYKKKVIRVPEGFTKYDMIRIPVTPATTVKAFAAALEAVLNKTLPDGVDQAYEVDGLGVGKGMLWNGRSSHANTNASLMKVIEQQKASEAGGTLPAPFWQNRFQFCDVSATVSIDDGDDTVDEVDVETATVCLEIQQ

[3] = target: Sialic acid-binding Ig-like lectin 9 (Homo sapiens) (UniProt Q9Y336); assay: Hs-Siglec9 ALPHAscreen SOP 20170721; details: 10 µM
[4] = test system: Trypanosoma cruzi; assay: Trypanosoma cruzi phosphomannomutase and mannose-1-phosphate guanylyltransferase assay; assay type: functional; details: 10 µM
[5] = target: T2, Arginase-2, mitochondrial (Homo sapiens) (UniProt P78540); assay: in vitro enzyme assay to detect the production of urea directly proportional to the activity of Arginase II; assay type: functional; details: 33.3 µM; also: in the data most compounds retested in dose-response had high values
T2 sequence (whole entry): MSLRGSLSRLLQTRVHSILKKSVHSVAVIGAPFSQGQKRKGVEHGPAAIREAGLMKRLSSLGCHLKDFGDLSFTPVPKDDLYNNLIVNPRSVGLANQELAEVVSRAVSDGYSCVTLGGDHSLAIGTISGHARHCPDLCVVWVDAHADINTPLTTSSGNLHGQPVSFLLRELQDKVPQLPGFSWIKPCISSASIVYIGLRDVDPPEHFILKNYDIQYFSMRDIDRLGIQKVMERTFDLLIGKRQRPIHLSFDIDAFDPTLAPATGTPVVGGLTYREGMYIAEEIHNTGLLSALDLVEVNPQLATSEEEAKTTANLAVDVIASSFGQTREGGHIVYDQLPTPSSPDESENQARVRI

[6] = target: T3, Proteasome subunit beta (Trypanosoma cruzi) (UniProt O96673); assay: Trypanosoma cruzi proteasome chymotrypsin-like activity (TcProtChymo) assay.; also: in the data most compounds retested in dose-response had high values; assay type: functional; details: 9.37 µM
T3 sequence (whole entry): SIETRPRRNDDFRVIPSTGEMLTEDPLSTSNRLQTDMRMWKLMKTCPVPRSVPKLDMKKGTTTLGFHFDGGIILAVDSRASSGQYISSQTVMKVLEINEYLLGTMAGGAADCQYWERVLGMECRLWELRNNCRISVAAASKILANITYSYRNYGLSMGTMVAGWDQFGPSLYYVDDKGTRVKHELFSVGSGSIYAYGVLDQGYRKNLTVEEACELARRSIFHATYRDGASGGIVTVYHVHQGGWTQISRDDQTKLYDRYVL

[7] = species on record: Homo sapiens; assay: To identify inhibition of the IFN signalling (Jak-Stat) pathway via expression of an eGFP reporter gene under the control of an IFN-stimulated response element (ISRE) containing MxA promoter.; assay type: functional; details: 30 µM
[8] = target: T4, Tyrosyl-tRNA synthetase, putative (Trypanosoma cruzi (strain CL Brener)) (UniProt Q4DSP6); assay: Trypanosoma cruzi tyrosyl tRNA synthetase (TcYRS) _High Tyrosine SOP; assay type: functional; details: 30 µM; also: in the data most compounds retested in dose-response had high values
T4 sequence (whole entry): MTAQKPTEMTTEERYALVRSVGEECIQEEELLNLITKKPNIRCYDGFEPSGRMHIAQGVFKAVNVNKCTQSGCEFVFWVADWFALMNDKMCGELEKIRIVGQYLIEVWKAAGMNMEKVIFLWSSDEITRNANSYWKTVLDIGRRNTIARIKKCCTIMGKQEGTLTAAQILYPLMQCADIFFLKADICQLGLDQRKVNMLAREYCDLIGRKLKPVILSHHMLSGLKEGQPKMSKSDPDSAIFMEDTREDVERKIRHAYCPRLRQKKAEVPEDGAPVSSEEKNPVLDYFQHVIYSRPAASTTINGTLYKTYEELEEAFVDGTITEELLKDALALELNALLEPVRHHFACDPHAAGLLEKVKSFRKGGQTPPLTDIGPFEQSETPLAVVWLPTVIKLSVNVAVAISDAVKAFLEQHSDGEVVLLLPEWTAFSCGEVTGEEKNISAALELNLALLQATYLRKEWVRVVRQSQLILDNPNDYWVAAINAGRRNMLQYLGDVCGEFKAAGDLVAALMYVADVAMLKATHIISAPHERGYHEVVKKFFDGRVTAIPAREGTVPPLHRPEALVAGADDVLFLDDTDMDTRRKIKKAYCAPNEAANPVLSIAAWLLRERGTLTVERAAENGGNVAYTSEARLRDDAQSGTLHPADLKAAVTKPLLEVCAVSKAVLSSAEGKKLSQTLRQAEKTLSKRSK

[9] = target: T4, Tyrosyl-tRNA synthetase, putative (Trypanosoma cruzi (strain CL Brener)); assay: Trypanosoma cruzi tyrosyl tRNA synthetase (TcYRS) SOP; assay type: functional; details: 30 µM
[10] = target: Chromo domain-containing protein 1 (Saccharomyces cerevisiae (strain ATCC 204508 / S288c) (Baker's yeast)) (UniProt P32657); assay: ScCHD-1 Enzyme Inhibition Assay; assay type: functional; details: 30 µM; also: in the data most compounds retested in dose-response had high values
Chain of Chromo domain-containing protein 1 (Saccharomyces cerevisiae (strain ATCC 204508 / S288c) (Baker's yeast)) (P32657 whole entry, the tested form may be a part): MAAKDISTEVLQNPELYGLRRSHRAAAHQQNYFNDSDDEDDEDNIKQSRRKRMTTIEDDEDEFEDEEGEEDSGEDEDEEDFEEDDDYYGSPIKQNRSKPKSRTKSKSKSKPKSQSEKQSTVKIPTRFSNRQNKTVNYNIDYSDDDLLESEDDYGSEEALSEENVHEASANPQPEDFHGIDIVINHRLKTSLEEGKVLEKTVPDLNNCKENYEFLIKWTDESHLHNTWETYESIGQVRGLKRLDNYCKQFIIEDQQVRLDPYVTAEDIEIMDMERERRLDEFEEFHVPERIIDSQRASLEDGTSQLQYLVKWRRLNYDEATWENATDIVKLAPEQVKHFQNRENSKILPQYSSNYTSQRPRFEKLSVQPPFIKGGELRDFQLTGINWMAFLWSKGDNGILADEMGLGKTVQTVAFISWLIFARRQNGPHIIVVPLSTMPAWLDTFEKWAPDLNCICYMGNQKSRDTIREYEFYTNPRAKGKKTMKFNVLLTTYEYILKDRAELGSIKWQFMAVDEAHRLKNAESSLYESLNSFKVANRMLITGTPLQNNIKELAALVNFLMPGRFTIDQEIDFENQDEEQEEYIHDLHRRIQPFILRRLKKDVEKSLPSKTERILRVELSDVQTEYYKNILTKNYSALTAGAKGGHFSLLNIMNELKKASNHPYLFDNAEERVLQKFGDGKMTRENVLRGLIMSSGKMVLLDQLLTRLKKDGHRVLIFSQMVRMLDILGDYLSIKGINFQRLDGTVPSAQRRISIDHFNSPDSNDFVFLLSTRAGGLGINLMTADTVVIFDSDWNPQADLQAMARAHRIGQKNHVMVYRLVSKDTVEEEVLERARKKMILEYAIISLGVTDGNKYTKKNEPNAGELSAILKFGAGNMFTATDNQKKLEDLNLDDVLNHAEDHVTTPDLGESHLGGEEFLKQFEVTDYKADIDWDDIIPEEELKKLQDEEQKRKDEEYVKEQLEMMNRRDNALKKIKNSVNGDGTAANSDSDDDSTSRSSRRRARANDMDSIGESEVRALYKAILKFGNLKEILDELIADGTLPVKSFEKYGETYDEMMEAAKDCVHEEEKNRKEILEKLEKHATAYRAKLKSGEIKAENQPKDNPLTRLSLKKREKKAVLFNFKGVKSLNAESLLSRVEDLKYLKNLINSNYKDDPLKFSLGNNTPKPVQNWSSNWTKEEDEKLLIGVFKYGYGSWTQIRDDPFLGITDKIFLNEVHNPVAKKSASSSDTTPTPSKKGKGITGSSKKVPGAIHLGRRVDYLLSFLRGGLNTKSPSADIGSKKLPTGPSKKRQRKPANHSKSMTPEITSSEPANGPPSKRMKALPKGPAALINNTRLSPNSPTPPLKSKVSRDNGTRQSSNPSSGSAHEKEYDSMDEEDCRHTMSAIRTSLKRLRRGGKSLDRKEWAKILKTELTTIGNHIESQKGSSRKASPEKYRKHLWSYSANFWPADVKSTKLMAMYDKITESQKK

Chain of Protein translocase subunit SecA (Escherichia coli (strain K12)) (P10408 whole entry): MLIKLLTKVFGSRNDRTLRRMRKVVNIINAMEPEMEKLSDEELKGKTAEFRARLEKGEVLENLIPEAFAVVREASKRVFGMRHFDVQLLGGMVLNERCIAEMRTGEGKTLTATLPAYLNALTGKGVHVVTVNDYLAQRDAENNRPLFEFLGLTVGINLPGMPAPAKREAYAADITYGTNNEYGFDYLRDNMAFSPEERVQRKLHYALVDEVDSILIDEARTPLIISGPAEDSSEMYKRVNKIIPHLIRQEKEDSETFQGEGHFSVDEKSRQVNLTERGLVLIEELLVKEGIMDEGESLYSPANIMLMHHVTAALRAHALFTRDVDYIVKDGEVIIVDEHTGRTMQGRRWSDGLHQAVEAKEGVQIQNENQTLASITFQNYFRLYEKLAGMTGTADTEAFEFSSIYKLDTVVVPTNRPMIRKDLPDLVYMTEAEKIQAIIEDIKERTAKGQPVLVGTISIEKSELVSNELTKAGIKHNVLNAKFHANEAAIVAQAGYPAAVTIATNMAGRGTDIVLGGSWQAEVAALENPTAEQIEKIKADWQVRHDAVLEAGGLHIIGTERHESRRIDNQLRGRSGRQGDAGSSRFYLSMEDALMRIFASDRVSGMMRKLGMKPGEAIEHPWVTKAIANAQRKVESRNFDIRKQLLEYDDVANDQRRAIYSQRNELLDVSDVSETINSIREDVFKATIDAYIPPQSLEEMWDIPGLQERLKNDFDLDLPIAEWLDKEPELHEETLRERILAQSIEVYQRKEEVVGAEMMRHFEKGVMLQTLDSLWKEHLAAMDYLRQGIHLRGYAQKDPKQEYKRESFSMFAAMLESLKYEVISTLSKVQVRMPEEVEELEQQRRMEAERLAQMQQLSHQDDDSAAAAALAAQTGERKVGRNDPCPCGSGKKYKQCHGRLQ
Chain of Sialic acid-binding Ig-like lectin 9 (Homo sapiens) (Q9Y336 whole entry): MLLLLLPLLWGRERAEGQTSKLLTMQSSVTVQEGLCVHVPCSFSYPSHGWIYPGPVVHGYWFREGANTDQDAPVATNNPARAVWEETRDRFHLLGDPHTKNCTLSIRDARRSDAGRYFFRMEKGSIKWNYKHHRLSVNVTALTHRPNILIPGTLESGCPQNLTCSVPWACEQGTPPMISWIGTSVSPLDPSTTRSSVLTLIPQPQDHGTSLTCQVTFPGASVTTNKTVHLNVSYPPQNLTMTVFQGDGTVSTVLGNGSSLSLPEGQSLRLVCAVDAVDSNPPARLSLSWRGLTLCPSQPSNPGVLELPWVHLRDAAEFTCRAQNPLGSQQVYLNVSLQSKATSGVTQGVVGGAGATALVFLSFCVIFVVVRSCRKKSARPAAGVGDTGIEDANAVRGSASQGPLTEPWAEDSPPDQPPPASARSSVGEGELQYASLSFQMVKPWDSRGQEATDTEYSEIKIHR

| Structure (SMILES) | Percent Effect [1] [%] | Percent Effect [2] [%] | Percent Effect [3] [%] | Percent Effect [4] [%] | Percent Effect [5] [%] | Percent Effect [6] [%] | Percent Effect [7] [%] | Percent Effect [8] [%] | Percent Effect [9] [%] | Percent Effect [10] [%] |
| --- | --- | --- | --- | --- | --- | --- | --- | --- | --- | --- |
| Cn1ccc(CN2CCC(NC(=O)NC3CCCCC3)CC2)cc1=O | -2.35 | 10.3 | 10.4 | -2.16 | 6.15 | -1.28 | 27.9 | 4.31 | 10.8 | -1.97 |
| COCC1CN(Cc2ccc(OC)cc2)Cc2nn(C)cc21 (stereo not given) | 0.916 | 22.1 | -1.55 | -9.45 | 12.2 | 18.4 | 20.9 | 6.84 | 2.56 | -2.71 |
| c1ccc(-n2ccc(CN3CCCC3Cn3cccn3)n2)cc1 (stereo not given) | -2.21 | -49.4 | 9.5 | -5.97 | -7.17 | 8.25 | 11.5 | 0 | -11.8 | 3.12 |
| Cc1cc(C)n(C2CCCN(C(=O)c3c(C)c(C)n[nH]c3=O)C2)n1 (stereo not given) | -1.62 | 8 | 4.21 | -4.62 | 0.887 | 4.16 | 17.4 | 1.58 | 2.56 | -4.78 |
| Cn1ncc(NCc2cc(F)cc(F)c2)c(Cl)c1=O | -3.8 | 13.3 | -5.81 | -3.01 | -10.6 | 7.55 | 37.7 | 4.74 | 10.3 | -11.4 |
| CCc1ccsc1C(=O)N1CCN(C(=O)CC(F)(F)F)CC1 | 2.23 | 18.2 | 11.7 | 1.68 | 1.02 | 10.5 | -19.1 | 6.86 | 23.5 | -4.02 |
| Cc1cc(NC(=O)C(C)N2CCCN(c3nccs3)CC2)on1 (stereo not given) | -5.38 | 7.69 | 6.57 | 1.03 | 5.74 | 7.08 | 12.4 | 0.478 | 8.43 | 6.1 |
| O=C(Cn1cc(-c2ccccc2)ncc1=O)Nc1ccncc1 | -7.06 | 5.41 | 4.3 | -0.097 | 3.85 | 20 | -4.45 | 6.92 | 17.1 | 90.8 |
| CNc1cc(N2CCCC2CNCc2cnc(C)cn2)ncn1 (stereo not given) | -4.22 | 0 | -3.13 | 1.78 | 6.15 | 2.47 | 21.4 | 2.39 | 1.21 | 2.01 |
| CN1CCC(c2ncc3c(n2)CCN(C(=O)CC2C=CCC2)C3)CC1 (stereo not given) | 1.34 | 14.7 | -4.21 | -1.58 | 3.1 | 9.03 | 7.04 | 12.7 | 22.5 | -23.1 |
| CCCc1cc(CNC(=O)C2CCOc3ccccc3C2)on1 (stereo not given) | -1.27 | 10.8 | 3.17 | 2.62 | 15.7 | 10.8 | 29.7 | 5.85 | 14.6 | -2.75 |
| CN(Cc1ccccc1)CC(O)Cn1cnc2c(cnn2C)c1=O (stereo not given) | -1.52 | 17.9 | -4.11 | 4.79 | 2.46 | 10.5 | -1.98 | 7.18 | 22.9 | -3.86 |
| Cc1nccn1-c1cccc(C2CCCN2S(=O)(=O)c2cn(C)cn2)n1 (stereo not given) | -6.36 | 1.33 | -0.612 | -3.94 | -0.885 | -0.493 | 22.4 | 0 | -2.5 | -23.4 |
| Cc1ncnc(NCc2cc3n(n2)CCCN(S(C)(=O)=O)C3)c1C | -4.52 | 8.11 | 3.12 | -1.07 | -1.75 | 7.71 | -0.0892 | 5.85 | 14.6 | -4.37 |
| CN1CC(c2ccccc2)CC2(CCN(CC(=O)N(C)C)CC2)C1 (stereo not given) | -6.25 | 5.41 | 9.32 | 8.44 | -3.85 | 9.42 | -25 | 1.6 | 17.1 | -2.37 |
| OC(COc1ccc(F)cc1)CN1CCC(Cn2cccn2)CC1 (stereo not given) | 0.447 | 18.2 | 8.44 | 0.933 | -5.12 | 6.14 | -5.99 | 10.8 | 23.5 | -4.98 |
| CCc1nccn1C1CCCN(C(=O)Cc2ccc(OC)c(F)c2)C1 (stereo not given) | -7.36 | 16 | 14.5 | -1.21 | 1.77 | 7.38 | 13 | 6.84 | 10.3 | -9.19 |
| CCn1ccnc1CN(C)CC1CCCN1c1cccnn1 (stereo not given) | -2.58 | 2.67 | -5.89 | 0 | 0.887 | 20.8 | 6.16 | 5.79 | 12.8 | -11.5 |
| COc1ccc(-c2nc(CN3CCc4c(ncn4C)C3)cs2)cc1 | -0.999 | -12.8 | -13.6 | 3.66 | 0.41 | 13.4 | 18.6 | 18.7 | 22.9 | 4.88 |
| Cc1ccoc1-c1nnc(CN2CCCC(Cn3cncn3)C2)o1 (stereo not given) | -4.32 | 0 | 3.64 | 2.54 | 7.38 | -8.45 | 14.1 | 3.35 | 1.21 | -1.2 |
| CCOC1COC2(CCN(Cc3cccc(F)c3)CC2)C1 (stereo not given) | -1.34 | 14.3 | -2.76 | -1.13 | 0.457 | 5.75 | 21.4 | 2.9 | 7.5 | -7.79 |
| CNC(=O)COc1ccccc1CNC1CCc2ncnn2C1 (stereo not given) | -1.08 | 2.56 | -25.1 | 6.67 | -1.23 | 18.7 | 13.3 | 6.22 | 20.5 | 44.8 |
| Cc1ccccc1-c1cncc(C2CCN(C(C)C)CC2)n1 | -10.1 | 12 | 6.88 | 3.55 | -1.77 | 8.37 | -7.37 | 7.41 | 17.5 | -27.9 |
